# HT1080NT lethal: qHTS for induction of synthetic lethality in tumor cells producing 2HG: qHTS for the HT-1080-NT fibrosarcoma cell line. HT-1080-NT fibrosarcoma viability, CellTiter-Glo ATP luminescence, 48 h. Potency, µM (series often up to 46.1 µM), without a hit: at the top dose activity, negative = less viability, most hits filed as cytotoxic. actives 1.6% (n = 360,000). AID 686970, 2013;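 note: NT is the 2HG producing partner of a matched IDH1 knockdown line; potency is the fitted concentration of half-maximal effect; 0% = DMSO-treated cells and -100% = media-only wells without cells; nearly all actives have a fitted effect of over 55% in size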
#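 750 cells/well, RPMI + 5% FBS; 2 h settle, compound pin-transfer, 48 h at 37 degrees C. CellTiter-Glo 10 min RT, luminescence. Normalized to DMSO and media-only wells.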
# HT1080 IDH1KD tx: qHTS for induction of synthetic lethality in tumor cells producing 2HG: qHTS for the HT-1080-IDH1KD cell line; Potency, µM (series often up to 46.1 µM), inactives show at the top dose activity, negative = toxicity, usual class: cytotoxic; actives 2% (n = 360,000); HT-1080 IDH1 knockdown viability, ATP luminescence, 48 h;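 note: potency is the fitted concentration of half-maximal effect; 0% = DMSO wells and -100% = cell-free medium wells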
#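 Viability of IDH1-knockdown HT-1080 fibrosarcoma cells was assessed by CellTiter-Glo after 48 h at 37 °C with titrated compound; concentration-effect curves were classified by fit quality and response size.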
# IL-1B inflam inh: qHTS for Inhibitors of Inflammasome Signaling: IL-1-beta AlphaLISA Primary Screen; actives 4.7% (n = 360,000); THP-1 LPS/ATP IL-1B secretion, AlphaLISA, 16 h; active compounds read low; AID 743279, 2014; activity change, % at 57.5 µM; in the data active = activity change below about -50%; inconclusive = mostly about -30% to -49%
#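 THP-1 cells pretreated 1 hr with compounds (up to 57.5 uM final), then stimulated with LPS (250 ng/mL final) plus ATP (1.25 mM final); secreted IL-1B measured by AlphaLISA after 16 hr, decreased signal indicating inhibition.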
# DT40 TDP1 CPT: qHTS for Inhibitors of human tyrosyl-DNA phosphodiesterase 1 (TDP1): qHTS in cells in presence of CPT. chicken DT40 Tdp1-/-;hTDP1 cells + 20 nM CPT, ATP luminescence, 48 h. Potency, µM (highest dose often 46.2 µM), for the others: at the top dose activity change, negative = growth inhibition, usual class: inhibitors. actives 12% (n = 420,000). AID 686979, 2013; note: potency is the fitted concentration of half-maximal effect; nearly all actives have a fitted effect of over 55% in size
#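 Chicken DT40 Tdp1-/- cells complemented with human TDP1, 400 cells/well, exposed to compounds plus 20 nM camptothecin for at least 48 h at 37 C; viability read as ATP content by CellTiter-Glo luminescence.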
# ELG1 DNA repair: qHTS screen for small molecules that inhibit ELG1-dependent DNA repair in human embryonic kidney (HEK293T) cells expressing luciferase-tagged ELG1; Potency, µM (series often up to 46.1 µM), for the others: top-dose activity change, negative = inhibition, most hits filed as inhibitors; HEK293T ELG1-luciferase reporter, luminescence, 16 h; DNA damage induced by 5-fluorouridine; actives 2.3% (n = 330,000); AID 504467, 2011; note: potency is the fitted concentration of half-maximal effect; nearly all actives have a fitted effect of over 55% in size
#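 Overnight (16 hr) co-exposure of 2,000 cells/well to 5-fluorouridine and compound at 37 °C preceded detection. Luciferase was quantified via ONE-Glo luminescence; loss of signal denotes inhibition.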
# TDP1 cell noCPT: qHTS for Inhibitors of human tyrosyl-DNA phosphodiesterase 1 (TDP1): qHTS in cells in absence of CPT | DT40 Tdp1-/- hTDP1 cells, no CPT, ATP luminescence, 48 h | Potency, µM (series often up to 46.2 µM), without a hit: top-dose activity change, negative = growth inhibition, usual class: inhibitors | actives 15% (n = 420,000) | AID 686978, 2013; note: potency is the fitted concentration of half-maximal effect; nearly all actives have a fitted effect of over 55% in size
#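 Chicken DT40 Tdp1-/- cells stably complemented with human TDP1 were seeded at 400 cells/well with DMSO in place of 20 nM camptothecin. After compound pinning, cells grew at least 48 hr at 37 °C; viability read by CellTiter-Glo luminescence.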
# * = called active by the depositor; ? = inconclusive; . = no result given. Compounds with a hit are over-represented: about 19% of the library has one in this group of screens. Unless noted, calls come from the whole dose curve; as a rule, active = well fitted curve in the direction sought with a large enough effect; inconclusive = small, poorly fitted or top-dose-only effect, or another doubt; inactive = no such curve, though single readings can be large; an effect the other way counts as inactive or inconclusive. Unless noted, % is set by controls: 0 for no effect and ±100 for the full control effect.
SMILES,HT1080NT lethal,HT1080 IDH1KD tx,IL-1B inflam inh,DT40 TDP1 CPT,ELG1 DNA repair,TDP1 cell noCPT
CC(C)(CN=C1NS(=O)(=O)c2ccccc21)CNC(=O)c1ccccc1,0%,3%,-3,-20%,-18%,-30%
CCOC(=S)SCC(=O)Nc1nc(-c2ccccc2)cs1,?,?,?,2.9µM*,?,2.6µM*
O=C(NC(Cc1cccc(F)c1)C(=O)O)C1CCCCC1 (stereo not drawn),-19%,3%,20,-17%,10%,2%
O=C(CN1CCN(c2ccccc2)CC1)Nc1cccc(C(F)(F)F)c1,7%,-1%,14,1%,-10%,-13%
O=C(CCc1nc2ccccc2c(=O)[nH]1)N1CCN(C/C=C/c2ccccc2)CC1,-2%,-18%,23,7.3µM*,?,6.5µM*
Cc1onc(-c2ccccc2)c1C(=O)Nc1nnc(CC(C)(C)C)s1,15%,18%,56,-5%,-13%,2%
CC(Oc1cccc(Cl)c1)C(=O)Nc1nc(-c2ccccn2)cs1 (stereo not drawn),?,-26%,-101*,3.3µM*,?,5.2µM*
COc1ccc(OCC(=O)OCC(=O)NC2CCCCC2C)cc1 (stereo not drawn),3%,17%,-5,-2%,8%,-9%
CCN(CC)C(=O)CSc1nc2cc3c(cc2c(=O)n1CCCC(=O)NCCc1ccc(OC)c(OC)c1)OCO3,7%,2%,?,?,?,18µM*
COc1ccc(-c2cn3c(n2)sc2cc(C(=O)NCCCN4CCCCCC4)ccc23)cc1,.,.,.,2.9µM*,.,3.3µM*
COc1cccc(C(=O)Nc2cc3c(cc2N2CCCC2)n(C)c(=O)n3C)c1,6%,-2%,5,?,7%,?
O=C(NCCCN1CCCC1=O)c1cccc(NS(=O)(=O)c2ccc(Br)cc2)c1,-8%,-9%,11,?,-6%,?
COc1ccc(CC(=O)NCc2cccc(Cl)c2)cc1S(=O)(=O)N1CCOCC1,-4%,-9%,15,-18%,.,?
O=C(Nc1ccc([N+](=O)[O-])cc1)C(Cc1ccccc1)N1C(=O)c2cccc3cccc(c23)C1=O (stereo not drawn),?,-27%,55,?,6%,5.2µM*
O=C(COC(=O)Cn1cc(C(F)(F)F)ccc1=O)Nc1ccc(Br)cc1F,-2%,1%,-9,-30%,14%,-3%
Cc1ccccc1OCc1nnc(SCc2cc(=O)c3ccccc3[nH]2)n1C,.,.,.,13µM*,.,15µM*
CC(=O)Nc1ccc(S(=O)(=O)NCCC(=O)NNC(=O)c2ccccc2O)cc1,5%,15%,2,28%,13%,-8%
O=C(Nc1cccc(-c2nc3ccccc3o2)c1)c1cc([N+](=O)[O-])ccc1N1CCOCC1,.,.,.,?,.,8.2µM*
CC(=O)c1c(C)[nH]c2ccccc2c1=O,18%,8%,25,0%,-13%,-16%
CC1(C2CC2)NC(=O)N(CC(=O)NCC(=O)Nc2ccc(F)c(F)c2F)C1=O (stereo not drawn),0%,0%,-16,-21%,14%,2%
CCCCCCN1C[C@@H](O)[C@H](n2cc(C3CC3)nn2)C[C@@H]1c1ccc(Cl)cc1,-27%,?,16,26µM*,.,?
CC(C)(C)NC(=O)C(c1ccc(-c2ccccc2)cc1)N(C[C@H]1CC[C@@H]([C@@H]2CC[C@H](CO)O2)O1)C(=O)c1ccc(C(C)(C)C)cc1 (stereo partly drawn),?,?,?,?,?,21µM*
CN1CCN(c2ncc3nc(-c4ccc(Cl)cc4)c(=O)n(CCC#N)c3n2)CC1,.,.,.,?,.,16µM*
S=c1[nH]nc(-c2ccc3ccccc3n2)n1-c1cc(Cl)cc(Cl)c1,1%,9%,-4,?,-2%,16µM*
CCSc1nnc(NC(=O)c2cnccn2)s1,8%,-2%,33,-3%,28%,-4%
SMILES,HT1080NT lethal,HT1080 IDH1KD tx,IL-1B inflam inh,DT40 TDP1 CPT,ELG1 DNA repair,TDP1 cell noCPT
O=C(Nc1nc2n(n1)C(c1ccccc1)C=C(c1ccc(Cl)cc1)N2)c1ccco1 (stereo not drawn),.,.,.,21µM*,.,23µM*
c1ccc2[nH]c(CSc3nnc(-c4ccncc4)o3)nc2c1,-7%,-3%,15,?,?,?
CCN(CC(=O)Nc1ccc(NC(C)=O)cc1)C(=O)c1cc(-c2ccccc2)nn1-c1ccccc1,-13%,-11%,-9,-20%,?,-23%
CN(C)c1ccc(/C=C/c2ccnc3cc(Cl)ccc23)cc1,.,.,.,?,.,11µM*
N#Cc1cccnc1N1CCN(C(c2ccnc3ccccc23)c2nnnn2-c2ccc3c(c2)OCCO3)CC1 (stereo not drawn),-15%,-20%,-12,?,.,?
COc1cccc(Nc2ncc3nc(C)c(=O)n(C)c3n2)c1,.,.,.,?,.,-10%
CC(C)(C)c1cc(Cl)ccc1OCCn1ccnc1,-24%,?,-53*,-4%,-2%,?
CCN(CC)C(=O)C1=C(C)N(Cc2ccc(OC)cc2)C(=O)C(CC(=O)NC2CCCCC2)C1 (stereo not drawn),1%,4%,-10,2%,.,-8%
COc1cccc(C2c3c(-c4cc(Cl)c(C)cc4O)n[nH]c3C(=O)N2Cc2cccnc2)c1 (stereo not drawn),?,?,?,?,?,16µM*
CCOC(=O)C1=CCN(S(=O)(=O)c2cccc(Cl)c2)C1c1cccc(C)c1 (stereo not drawn),-24%,-1%,-20,?,.,18µM*

# Source: PubChem
